# HEK293 tox: cytotoxic in the GLP-1 receptor inverse agonist counter-screen; 410,000 tested, 0.13% active; Potency, µM (titrated, usually from 38.3 µM), for the others: at the top dose activity change, negative = inhibition, hits mostly inhibitors; HEK293 cAMP-luciferase reporter cells, luminescence, 24 h; AID 624418;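 also: loss of luciferase light is scored as toxicity; potency is read from the fitted curve at half-maximal effect; % is scaled to controls: 0 for no effect and ±100 for the full control effect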
#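 1536-well qHTS counterscreen of the MLSMR; 200 cells/uL, 12 h pre-incubation, 23 nL cpd, 24 h at 37 deg C 5% CO2, luciferase detection reagent, 12 min RT, luminescence. Inhibition = undesired.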
# GLP1R inv ag: acts as inverse agonist at human GLP-1 receptor; HEK293 GLP-1R CRE-luciferase, luminescence, 24 h; GLP-1R form is constitutively active; 410,000 tested, 1.6% active; AID 624417; Potency, µM (doses to about 38.3 µM), for the others: top-dose activity change, negative = inhibition, usual class: inhibitors; also: potency is read from the fitted curve at half-maximal effect; % is scaled to controls: 0 for no effect and ±100 for the full control effect; nearly all actives have a fitted effect of over 55% in size
# Target sequence (P43220 whole entry, looked up): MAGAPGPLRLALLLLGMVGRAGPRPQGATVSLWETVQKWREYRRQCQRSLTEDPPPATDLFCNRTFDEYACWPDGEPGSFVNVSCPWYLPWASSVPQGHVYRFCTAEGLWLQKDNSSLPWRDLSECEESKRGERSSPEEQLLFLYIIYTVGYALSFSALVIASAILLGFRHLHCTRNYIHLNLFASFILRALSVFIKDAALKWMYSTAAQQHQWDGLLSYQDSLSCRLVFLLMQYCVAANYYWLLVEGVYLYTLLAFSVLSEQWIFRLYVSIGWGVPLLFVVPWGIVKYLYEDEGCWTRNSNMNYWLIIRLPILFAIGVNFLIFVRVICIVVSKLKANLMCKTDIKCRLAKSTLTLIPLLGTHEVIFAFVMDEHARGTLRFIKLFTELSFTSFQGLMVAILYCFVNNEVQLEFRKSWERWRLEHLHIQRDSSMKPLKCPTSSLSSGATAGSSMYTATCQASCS
#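 Using stably transfected HEK293 (constitutively active GLP-1R, cAMP-luciferase reporter), compounds were incubated 24 hr and luciferase measured by luminescence.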
# LDHA block: inhibitors of human lactate dehydrogenase A; P00338; purified LDHA, NADH/diaphorase-resazurin fluorescence; active compounds read low; activity change, % (values are at about 110 or 230 µM); 480,000 tested, 0.15% active; AID 1347041; in the data active = activity change below about -30%; inconclusive = mostly about -25% to -30%;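 also: plate controls were DMSO wells for no effect and wells without enzyme for full effect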
#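 Remaining NADH was detected by diaphorase (0.133 mg/mL) converting 37 µM resazurin to fluorescent resorufin, read at 0 and 20 minutes. The preceding 5-minute room-temperature reaction used 2 nM LDHA, 0.2 mM sodium pyruvate and 0.06 mM NADH at pH 7.4.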
# GLP1R ag: agonists of human GLP-1 receptor | P43220 | HEK293 GLP-1R CRE-luciferase, luminescence, 4-6 h; cells express a hypersensitive GLP-1R form | Potency, µM (top dose mostly 45.6 µM), for inactives: at the top dose activation, actives largely listed as activators | 380,000 tested, 0.007% active; also: potency is read from the fitted curve at half-maximal effect; % of control where 0% means no effect
# p53 reactivation: re-activators of mutant p53 | H1299 p53-A138V BP100-luciferase reporter, luminescence, 24 h | Potency, µM (doses to about 92.2 µM), without a hit: top-dose activity change, positive = activation, hits mostly activators | 320,000 tested, 0.063% active; also: potency is read from the fitted curve at half-maximal effect; % of control where 0% means no effect; nearly all actives have a fitted effect of over 45% in size
#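 H1299 (p53-null), stable ts p53-A138V + BP100-Luc; 1000 cells/well, Opti-MEM/10% FBS; cpd 4 pt, 1:5; 24 h, 37 deg C, 5% CO2; detection reagent 10 min RT; luminescence.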
# ClpP mod: qHTS Assay for Activators of ClpP; ATP-dependent Clp protease proteolytic subunit (Bacillus subtilis (strain 168)), P80244; purified B. subtilis ClpP, FRET peptide cleavage, 20 min; Potency, µM (series often up to 57.5 µM), for the others: top-dose activity change, negative = active; 340,000 tested, 1.9% active; AID 651965, 2013; active = well fitted falling curve with a large enough effect; inconclusive = small, poorly fitted or top-dose-only effect; inactive = no such curve, though single readings can be large or run the other way; also: potency is read from the fitted curve at half-maximal effect; the source files actives as falling curves though it sought activators and does not explain the sign; nearly all actives have a fitted effect of over 65% in size
# Target sequence (P80244 whole entry, looked up): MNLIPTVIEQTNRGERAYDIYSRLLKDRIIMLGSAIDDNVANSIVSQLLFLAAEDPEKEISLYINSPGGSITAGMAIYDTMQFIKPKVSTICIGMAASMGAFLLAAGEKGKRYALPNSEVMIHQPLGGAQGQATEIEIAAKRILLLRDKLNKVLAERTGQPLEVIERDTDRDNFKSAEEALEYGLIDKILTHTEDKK
#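 ClpP 10 microg/mL final, pH 8 Tris/KCl buffer with BSA, glycerol, Tween-20; compound pinned in; FRET-FV substrate; RT 20 min; Ex320/Em430; ΔFRET vs ADEP 5.8 microM, DMSO, no enzyme.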
# * hit, by the source's call; ? = inconclusive; nt = no result given; ! = a repeat was not active. An excerpt weighted towards active compounds, which were near 2.9% of everything screened. Unless noted, calls follow the shape of the dose curve; as a rule, active = well fitted curve in the direction sought with a large enough effect; inconclusive = small, poorly fitted or top-dose-only effect, or another doubt; inactive = no such curve, though single readings can be large; an effect the other way counts as inactive or inconclusive.
SMILES,HEK293 tox,GLP1R inv ag,LDHA block,GLP1R ag,p53 reactivation,ClpP mod
CCSc1ncc(/C=N/Nc2ccccc2)n1C,?,3.5µM*,4,14%,5%,2%
C[C@H](NC(=O)C(=O)Nc1cccc(C(=O)c2nccn2C)c1)c1ccccc1,nt,nt,6,nt,nt,nt
N=c1c2c3c(sc2ncn1N)CCC3,2%,-10%,-2,-6%,6%,-1%
C#CCOc1nc(C)cc(C)c1S(=O)(=O)c1ccccc1C,-3%,?,-2,4%,0%,0%
CCN(CC)CCNc1nc(-c2ccco2)c2c(c1C#N)CC(C)(C)OC2,-18%,0%,0,2%,-1%,?
COC(=O)c1ccccc1NC(=O)c1ccc2c(c1)C(=O)N(Cc1ccco1)C2=O,-3%,11%,-7,-17%,nt,28µM*
Cc1ccccc1CNC(=O)C(=O)NCC1OCCCN1S(=O)(=O)c1cccs1 (centres undefined),0%,7%,-18,1%,-4%,-3%
COc1ccc(NS(=O)(=O)c2cc(NC(=O)/C=C/c3cccs3)ccc2N2CCOCC2)cc1,-23%,-11%,-2,-1%,-15%,28µM*
Nc1nc(-c2ccc(NC(=O)c3ccco3)cc2)cs1,-5%,7.9µM*,-4,5%,-3%,nt
COc1ccccc1OCC(=O)Nc1ccc(O)cc1C(=O)O,28%,15%,3,2%,3%,?
CCC(Sc1nc(-c2ccccc2)cc(=O)[nH]1)C(=O)O (centres undefined),5%,5%,1,-4%,8%,0%
COC(=O)/C=C/c1ccccc1S(=O)(=O)NC(C)C,nt,nt,nt,nt,nt,1%
CN1CCN(c2ccc(NC(=O)c3ccc(-c4ccc(Br)cc4)o3)cc2)CC1,?,?,-4,23%,-8%,nt
COc1cccc(N2CCN(C(=O)c3ccc(=O)oc3)CC2C)c1 (centres undefined),19%,-21%,0,1%,7%,28µM*
CC(=O)c1cc(-c2ccccc2)n(CC(=O)N2CCN(C3CCCC3)CC2)c1C,-3%,-20%,1,2%,12%,32µM*
Cc1cc(C)cc(NC(=O)CN2CCN(C(=O)c3cccs3)CC2)c1,-2%,?,-8,6%,-5%,nt
Fc1ccccc1N1CC(c2ccccc2)C(c2cccs2)=N1 (centres undefined),484%,0%,0,0%,1%,16µM*
CCCCCC(=O)Nc1ccc(N2CCOCC2)c(S(=O)(=O)Nc2ccc(OC)cc2)c1,-7%,?,1,19%,-6%,nt
Cn1c(=O)c2[nH]c(-c3cccnc3)nc2n(C)c1=O,-2%,13%,-6,2%,28%,-12%
CCOC(=O)c1cn(C2CC2)c2c(F)c(NCCCN(C)C)c(F)cc2c1=O,9%,4%,-3,1%,nt,nt
COc1cccc(C2=CC(=O)CC(C)(C)C2)c1OC,1%,5%,-2,1%,2%,0%
O=C(Nc1ccc2c(c1)C(=O)N(c1ccccc1)C2=O)c1cccs1,3%,24%,3,-2%,3%,4%
CC(C)c1nc(N2CCOCC2)c(C#N)c2c1CCC2,30%,-11%,-1,21%,25%,25µM*
Cc1ccc(Cn2ncc3c(N4CCN(c5ccccc5C)CC4)ncnc32)cc1,0%,3.5µM*,-1,-7%,9%,?
O=C1CC(C(F)(F)F)N(C(=O)Cn2cnc3ccc(Br)cc3c2=O)c2ccccc2N1 (centres undefined),nt,nt,-7,nt,nt,nt
SMILES,HEK293 tox,GLP1R inv ag,LDHA block,GLP1R ag,p53 reactivation,ClpP mod
Cc1ccc2nc(-c3ccc(F)cc3)c(NC(C)(C)CC(C)(C)C)n2c1,2%,1%,-3,7%,nt,?
Cc1ccc(C)c(OCC(=O)Nc2c(C)n(C)n(-c3ccccc3)c2=O)c1,-6%,-14%,-13,-7%,1%,-2%
COCCN(C(=O)CC1CCCC1)c1c(N)n(CC(C)C)c(=O)[nH]c1=O,-11%,0%,-3,-11%,-4%,2%
Cc1cccc(C(=O)Nc2cc(-c3ccccc3F)nn2-c2ccccc2)c1,0%,10µM*,-3,nt,nt,?
Cc1ccnc(NS(=O)(=O)c2cc(-c3cc(C)no3)ccc2C)c1,3%,13%,-12,nt,nt,-27%
CCOC(=O)C1CCN(C(=O)CC(NS(=O)(=O)c2ccc(OC)cc2)C(C)C)CC1 (centres undefined),-19%,0%,-3,0%,6%,32µM*
CCN(CC)S(=O)(=O)c1ccc(C(=O)NC(=S)N2CCCCC2C)cc1 (centres undefined),-3%,-26%,-8,-3%,nt,0%
CCOC(=O)c1cc(-c2ccccc2)n(-c2cccc(C(=O)Nc3ccc(OCC)cc3)c2)c1C,4%,5µM*,-5,nt,nt,-12%
N#Cc1c(N)nc(SCC(=O)NC2CCCCC2)c(C#N)c1-c1ccc(Cl)cc1,3%,7%,-1,0%,20%,28µM*
O=c1[nH]c2cc3c(cc2cc1CN(CCCO)Cc1nnnn1Cc1ccc(F)cc1)OCO3,-14%,15%,-4,0%,16%,32µM*
CC1C=CC(C)C(C(=O)c2ccccc2)C1C(=O)c1ccccc1 (centres undefined),7%,13µM*,-1,6%,nt,0%
CN(Cc1ccccc1)C(=O)c1ccc2c(c1)OCO2,6%,5%,-6,12%,7%,-3%
COCCCNC(=O)c1cccs1,-11%,4%,-5,-2%,3%,0%
CSc1nnc(-c2sc3cc(C(F)(F)F)cnc3c2-c2ccccn2)n1C,-10%,-11%,-2,0%,-5%,28µM*
O=C1/C(=C/c2ccc(N3CCOCC3)o2)SC(=Nc2ccccc2)N1CCc1c[nH]c2ccccc12,?,1.1µM*,4,-53%,-12%,1%
CCCCNC(=O)Nc1nnc(-c2ccc(OCC)cc2)o1,3%,4%,-5,-12%,-7%,25µM*
